The results in this text go back to PubChem BioAssay (Tox21).

A short description of assay [1]: qHTS assay to identify small molecule agonists of the hypoxia (HIF-1) signaling pathway - cell viability counter screen (AID 1224844; calls by dose curve; further: nearly all actives have a fitted effect of over 50% in size). The gist of the method:
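HRE-bla ME-180 cells in medium with 0.5% dialyzed FBS were preincubated 5 hrs at 37C, exposed to compounds for 17 hrs, then viability was read as CellTiter-Glo luminescence after 30 min at room temperature, in the reporter wells.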
A general note: qHTS replaces the single test concentration by a dilution series.

The nature of assay [2]: qHTS assay to identify small molecule agonists of the hypoxia (HIF-1) signaling pathway (AID 1224846; active means well fitted activation curve with a large enough effect in the signal ratio in the repeat runs, not every such curve was filed as active; the % refers to the signal ratio). A digest of the protocol: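 HRE-bla ME-180 cells (beta-lactamase reporter under hypoxia response element) were plated at 2,000 cells/well in medium with 0.5% dialyzed FBS, rested 5 hrs, then given compounds in DMSO for 17 hrs at 37C, 5% CO2. Reporter induction was read with CCF4-AM FRET substrate.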

Assay [3] can be described thus: qHTS assay to identify small molecule agonists of H2AX - cell viability counter screen (AID 1224847; calls by dose curve; further: top concentration of the series differs between compounds; nearly all actives have a fitted effect of over 30% in size). A digest of the protocol: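 Read-out: CellTiter-Glo luminescence, 30 min RT. Cells: wild-type CHO-K1, 1000/well, 10% FBS, plated overnight at 37C. Treatment: 15 concentrations, 3 hr, 37C, 0.76% DMSO.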
The nature of assay [4]: qHTS RealTime-Glo MT Cell Viability Assay in HepG2 cells - 24 hour (AID 1224867). Further: nearly all actives have a fitted effect of over 50% in size. A digest of the protocol: (§1)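 HepG2 cells were seeded at 600 cells/well together with NanoLuc luciferase and a cell-permeant prosubstrate, preincubated 5 h at 37 C/5% CO2, then pin-dosed with compounds in DMSO. Nonlytic luminescence from viable cells was read at each time point.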
Assay [5] is described as follows: qHTS RealTime-Glo MT Cell Viability Assay in HEK293 cells - 32 hour (AID 1224868). Further: nearly all actives have a fitted effect of over 50% in size. Further: potency means the concentration at half of the fitted maximal effect. The gist of the method:
(§2)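 HEK293 cells were seeded at 600 cells/well together with NanoLuc luciferase and cell-permeant prosubstrate, preincubated 5 h at 37 C/5% CO2, then given compound in DMSO by pintool. Luminescence from viable-cell prosubstrate reduction was read repeatedly over 40 h.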

Assay [6] can be described thus: A CellTox Green Cytotoxicity Assay to monitor cytotoxicity in HEK293 cells - 0 hour (AID 1224869). Further: nearly all actives have a fitted effect of over 50% in size. The gist of the method: (§3)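 HEK293 cells premixed with CellTox Green dye were seeded at 600 cells/well and left 5 h at 37 C/5% CO2 before pin transfer of 23 nL compound in DMSO. Fluorescence from dye bound to dead-cell DNA was read during 40 h treatment.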
Assay [7] can be described thus: qHTS RealTime-Glo MT Cell Viability Assay in HepG2 cells - 40 hour (AID 1224870). Further: nearly all actives have a fitted effect of over 50% in size. The gist of the method: (§4)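 HepG2 cells (600/well) mixed with RealTime-Glo MT reagent, settled 5 h at 37 C/5% CO2 before compound addition. Nonlytic NanoLuc luminescence from viable-cell prosubstrate reduction read repeatedly during 40 h treatment at 37 C.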
The nature of assay [8]: A CellTox Green Cytotoxicity Assay to monitor cytotoxicity in HEK293 cells - 40 hour (AID 1224871). Further: nearly all actives have a fitted effect of over 45% in size. Further: potency means the concentration at half of the fitted maximal effect. The gist of the method: as §3
Assay [9] can be described thus: qHTS RealTime-Glo MT Cell Viability Assay in HEK293 cells - 16 hour (AID 1224872). Further: nearly all actives have a fitted effect of over 50% in size. Further: potency means the concentration at half of the fitted maximal effect. A digest of the protocol:
as §2

Assay [10] can be described thus: qHTS RealTime-Glo MT Cell Viability Assay in HepG2 cells - 8 hour (AID 1224873). Further: nearly all actives have a fitted effect of over 55% in size. A digest of the protocol:
as §4

A short description of assay [11]: qHTS RealTime-Glo MT Cell Viability Assay in HEK293 cells - 40 hour (AID 1224874). Further: nearly all actives have a fitted effect of over 50% in size. Further: potency means the concentration at half of the fitted maximal effect. The note with it: RealTime-Glo luminescence; max response: stronger effect = lower value. A digest of the protocol: (§5)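 HEK293 cells mixed with RealTime-Glo reagents (NanoLuc plus cell-permeant prosubstrate) at 600 cells/well, preincubated 5 h at 37 C/5% CO2, then given 23 nL compound in DMSO. Nonlytic luminescence from viable cells was read at 0, 8, 16, 24, 32 and 40 h.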

The nature of assay [12]: A CellTox Green Cytotoxicity Assay to monitor cytotoxicity in HEK293 cells - 24 hour (AID 1224875). Further: nearly all actives have a fitted effect of over 45% in size. The gist of the method:
as §3

Assay [13] is described as follows: A CellTox Green Cytotoxicity Assay to monitor cytotoxicity in HepG2 cells - 16 hour (AID 1224876). Further: nearly all actives have a fitted effect of over 45% in size. Further: potency means the concentration at half of the fitted maximal effect. The gist of the method:
(§6)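 HepG2 cells were seeded together with the CellTox Green dye at 600 cells/well, left 5 h at 37 C/5% CO2, then given compounds in DMSO. Fluorescence from dye bound to dead-cell DNA was read repeatedly over 40 h of treatment at 37 C.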

Assay [14] in a line: qHTS RealTime-Glo MT Cell Viability Assay in HepG2 cells - 32 hour (AID 1224877). Further: nearly all actives have a fitted effect of over 55% in size. A digest of the protocol:
as §1

Assay [15] can be described thus: A CellTox Green Cytotoxicity Assay to monitor cytotoxicity in HepG2 cells - 24 hour (AID 1224878). Further: nearly all actives have a fitted effect of over 45% in size. Further: potency means the concentration at half of the fitted maximal effect. The gist of the method:
as §6

Assay [16] can be described thus: A CellTox Green Cytotoxicity Assay to monitor cytotoxicity in HepG2 cells - 40 hour (AID 1224879). Further: nearly all actives have a fitted effect of over 40% in size. Further: potency means the concentration at half of the fitted maximal effect. The gist of the method: as §6
Assay [17] in a line: qHTS RealTime-Glo MT Cell Viability Assay in HEK293 cells - 0 hour (AID 1224880). The gist of the method:
as §5

The nature of assay [18]: qHTS assay to identify small molecule antagonists of the estrogen related receptor (ERR) signaling pathway from Tox21 library (AID 1224848). Further: nearly all actives have a fitted effect of over 50% in size. Further: potency means the concentration at half of the fitted maximal effect. The gist of the method: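 Luminescent reporter read-out (ONE-Glo) from NTP's ERR cell line after 18 h treatment at 37 C with DMSO-dissolved Tox21 compounds; cells pre-plated 6 h beforehand at 2,000 per well.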
Assay [19] is described as follows: qHTS assay to identify small molecule agonists of the estrogen related receptor (ERR) signaling pathway from Tox21 library (AID 1224849; calls by dose curve; further: nearly all actives have a fitted effect of over 15% in size). The note with it: ERR reporter cell line, ONE-Glo luciferase, 18 h; at 92.4 µM (top of the series). The gist of the method:
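ERR reporter cell line (NTP) seeded, rested 6 h at 37 C/5% CO2, then pinned with Tox21 compounds in DMSO. After 18 h at 37 C, ONE-Glo luciferase luminescence was read following 30 min at room temperature.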

The nature of assay [20]: qHTS assay to identify small molecule agonists of H2AX (AID 1224845; active means well fitted activation curve with a large enough effect in the signal ratio in the repeat runs, not every such curve was filed as active; the % refers to the signal ratio). A digest of the protocol:
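Wild-type CHO-K1 cells, plated overnight, exposed 3hr at 37C to 15 concentrations (0.76% DMSO final). Lysed, then HTRF anti-pH2AX (S139) cryptate and anti-H2AX-d2 antibodies, 24 hr room temperature; 665/620 nm emission read.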

Structures are written as SMILES. Where “and” joins values, the source holds several entries; their conditions need not be identical. Equal entries are not always repeated. Results filed as inconclusive are left out. More than one record can exist for a structure, and the calls need not agree. Calls of active or inactive are those of the source. Unless noted, the call rests on the fitted dose curve; in most records, active means well fitted curve in the direction sought with a large enough effect in the repeat runs; inconclusive means weak or mixed curves; inactive means no such curve, though single readings can be large; an effect the other way counts as inactive or inconclusive.
On the % scale 0 is the no-effect control and ±100 the full control effect.

With `C=CC(=O)OCC`, the Potency result in assay [1], in assay [3], in [4], in [5], in assay [6] and in [7] was “inactive” each time. Besides, the Potency entry in [8], in [9], in [10], in assay [12], in [13] and in [14] was “inactive” throughout. The Potency entry in [15] and in assay [16] was “inactive” in each case. The outcome in assay [2] and in assay [17] was inactive. Further, the max response in [11] was -11.3% (inactive).

Take `CCCCCBr`: the Potency entry in assay [1], in assay [3], in [4], in assay [7], in assay [8] and in assay [10] was “inactive” throughout. The Potency entry in [12], in assay [13], in assay [14], in assay [15] and in [16] was “inactive” each time. In addition, the molecule was classed as inactive in [2] and in [17].

As to `CN[C@@H](C)[C@H](O)c1ccccc1`, the Potency entry in assay [1], in [3], in assay [5], in assay [6], in assay [7] and in assay [8] was “inactive” throughout. Moreover, the Potency result in assay [9], in [10], in [12], in [13], in assay [14] and in [15] was “inactive” each time. Further, in [16], the Potency entry was “inactive”. Also, the outcome in assay [2] and in assay [17] was inactive. Moreover, the max response in assay [11] was 1.2% (inactive).

As for `C[Si](Cn1cncn1)(c1ccc(F)cc1)c1ccc(F)cc1`, the Potency result in [1], in [4], in [7], in [10], in assay [12] and in assay [14] was “inactive” in each case. Moreover, the molecule was called inactive in assay [2] and in assay [17]. Further, the Potency is 28.2 µM (active) and 30.6 µM (active) in assay [18]; 25.4 µM (active) and 21.9 µM (active) in assay [5]; 54.9 µM (active) in assay [8]; 40.2 µM (active) and 21.9 µM (active) in assay [9]; 25.4 µM (active) and 21.9 µM (active) in assay [11]; 50.6 µM (active) and inactive in [13]. The Potency was 50.6 µM (active) in [15]; 50.6 µM (active) and 49 µM (active) in assay [16]. For the same molecule, the activity change, positive = activation in assay [19] was -66.3% (inactive) and -52.8% (inactive).

As for `O=C(N[C@H]1CN2CCC1CC2)c1ccc2c(c1)OCCO2`, the Potency entry in assay [20], in [3], in assay [18], in assay [4], in assay [5] and in assay [6] was “inactive” in each case. Moreover, the Potency result in assay [7], in [8], in [9], in [10], in [13] and in assay [14] was “inactive” throughout. In addition, the Potency entry in [15] and in [16] was “inactive” in each case. Besides, the molecule was classed as inactive in assay [2] and in assay [17]. The activity change, positive = activation in assay [19] was 0.537% (inactive). Besides, the max response in [11] is 0.421% (inactive).

As to `CC[N+]1(CCOC(=O)C(O)(c2ccccc2)c2ccccc2)CCCCC1`, the Potency entry in assay [1], in [3], in assay [4], in assay [5], in assay [6] and in assay [7] was “inactive” throughout. Besides, the Potency entry in assay [8], in assay [9], in [10], in [13], in assay [14] and in [15] was “inactive” in each case. Moreover, the Potency entry in [16] is “inactive”. For the same molecule, the call in assay [2] and in assay [17] was inactive. Further, the max response in assay [11] was 4.06% (inactive).

For `CCCCOC(=O)CCC(=O)OCCCC`, the Potency result in assay [20], in [3], in assay [18], in assay [4], in assay [5] and in assay [6] was “inactive” in each case. The Potency entry in assay [7], in assay [8], in assay [9], in [10], in assay [12] and in assay [13] was “inactive” each time. The Potency result in assay [14] was “inactive”. Besides, the molecule was called inactive in assay [2] and in assay [17]. Moreover, the activity change, positive = activation in assay [19] was 0.0296% (inactive). Also, the max response in [11] is 3.34% (inactive).
